Hits are enriched below; roughly 4.7% of the tested compounds scored in any of these assays.
Pyk2 oligo antag: antagonists of human Pyk2 oligomerization; z-score (the deposit names both 25 µM and 10 µM); 99,000 tested, 0.83% active; Q293 cells, Pyk2 FERM NanoBiT luminescence; stronger effect = lower value; AID 1347419;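 active means Z-score of -3 or lower, scaled per plate to the spread of control and sample wells; inactive means z-score above -3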;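 further: negative z-score means lost luminescence so less FERM oligomerization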
PLK1 inh: PLK1 (human) kinase inhibition; AID 619; recombinant PLK1 kinase, TR-FRET peptide phosphorylation; inhibition, % at 10 µM; P53350; 97,000 tested, 0.53% active;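 active means inhibition of 50% or more in the single-concentration screen; inactive means inhibition below 50%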;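 further: 0% = DMSO max control and 100% = H-89 dihydrochloride min control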
SDO1 yeast rescue: restores growth of sdo1-depleted yeast | S. cerevisiae sdo1-depleted JHY4D growth rescue, OD600 30 h; stronger effect = higher value; pdr5 snq2 efflux-pump mutant strain | z-score at 10 µM | 140,000 tested, 0.21% active;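 active means z-score above 3 at both the 24 hr and the 30 hr optical density reads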;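 further: z-score against mean and SD of all compound wells on the same plate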
Cav32 inh: human Cav3.2 channel inhibition, primary screen; O95180; Cav3.2-expressing cells, Fluo-4 calcium fluorescence FDSS; stronger effect = lower value; B-score at 10 µM; 100,000 tested, 4% active; AID 449739;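 active means single-dose well whose peak fluorescence ratio is a statistical outlier from its plate by either plate-standardised score or position-corrected B-score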
Target sequence (O95180 whole entry, looked up): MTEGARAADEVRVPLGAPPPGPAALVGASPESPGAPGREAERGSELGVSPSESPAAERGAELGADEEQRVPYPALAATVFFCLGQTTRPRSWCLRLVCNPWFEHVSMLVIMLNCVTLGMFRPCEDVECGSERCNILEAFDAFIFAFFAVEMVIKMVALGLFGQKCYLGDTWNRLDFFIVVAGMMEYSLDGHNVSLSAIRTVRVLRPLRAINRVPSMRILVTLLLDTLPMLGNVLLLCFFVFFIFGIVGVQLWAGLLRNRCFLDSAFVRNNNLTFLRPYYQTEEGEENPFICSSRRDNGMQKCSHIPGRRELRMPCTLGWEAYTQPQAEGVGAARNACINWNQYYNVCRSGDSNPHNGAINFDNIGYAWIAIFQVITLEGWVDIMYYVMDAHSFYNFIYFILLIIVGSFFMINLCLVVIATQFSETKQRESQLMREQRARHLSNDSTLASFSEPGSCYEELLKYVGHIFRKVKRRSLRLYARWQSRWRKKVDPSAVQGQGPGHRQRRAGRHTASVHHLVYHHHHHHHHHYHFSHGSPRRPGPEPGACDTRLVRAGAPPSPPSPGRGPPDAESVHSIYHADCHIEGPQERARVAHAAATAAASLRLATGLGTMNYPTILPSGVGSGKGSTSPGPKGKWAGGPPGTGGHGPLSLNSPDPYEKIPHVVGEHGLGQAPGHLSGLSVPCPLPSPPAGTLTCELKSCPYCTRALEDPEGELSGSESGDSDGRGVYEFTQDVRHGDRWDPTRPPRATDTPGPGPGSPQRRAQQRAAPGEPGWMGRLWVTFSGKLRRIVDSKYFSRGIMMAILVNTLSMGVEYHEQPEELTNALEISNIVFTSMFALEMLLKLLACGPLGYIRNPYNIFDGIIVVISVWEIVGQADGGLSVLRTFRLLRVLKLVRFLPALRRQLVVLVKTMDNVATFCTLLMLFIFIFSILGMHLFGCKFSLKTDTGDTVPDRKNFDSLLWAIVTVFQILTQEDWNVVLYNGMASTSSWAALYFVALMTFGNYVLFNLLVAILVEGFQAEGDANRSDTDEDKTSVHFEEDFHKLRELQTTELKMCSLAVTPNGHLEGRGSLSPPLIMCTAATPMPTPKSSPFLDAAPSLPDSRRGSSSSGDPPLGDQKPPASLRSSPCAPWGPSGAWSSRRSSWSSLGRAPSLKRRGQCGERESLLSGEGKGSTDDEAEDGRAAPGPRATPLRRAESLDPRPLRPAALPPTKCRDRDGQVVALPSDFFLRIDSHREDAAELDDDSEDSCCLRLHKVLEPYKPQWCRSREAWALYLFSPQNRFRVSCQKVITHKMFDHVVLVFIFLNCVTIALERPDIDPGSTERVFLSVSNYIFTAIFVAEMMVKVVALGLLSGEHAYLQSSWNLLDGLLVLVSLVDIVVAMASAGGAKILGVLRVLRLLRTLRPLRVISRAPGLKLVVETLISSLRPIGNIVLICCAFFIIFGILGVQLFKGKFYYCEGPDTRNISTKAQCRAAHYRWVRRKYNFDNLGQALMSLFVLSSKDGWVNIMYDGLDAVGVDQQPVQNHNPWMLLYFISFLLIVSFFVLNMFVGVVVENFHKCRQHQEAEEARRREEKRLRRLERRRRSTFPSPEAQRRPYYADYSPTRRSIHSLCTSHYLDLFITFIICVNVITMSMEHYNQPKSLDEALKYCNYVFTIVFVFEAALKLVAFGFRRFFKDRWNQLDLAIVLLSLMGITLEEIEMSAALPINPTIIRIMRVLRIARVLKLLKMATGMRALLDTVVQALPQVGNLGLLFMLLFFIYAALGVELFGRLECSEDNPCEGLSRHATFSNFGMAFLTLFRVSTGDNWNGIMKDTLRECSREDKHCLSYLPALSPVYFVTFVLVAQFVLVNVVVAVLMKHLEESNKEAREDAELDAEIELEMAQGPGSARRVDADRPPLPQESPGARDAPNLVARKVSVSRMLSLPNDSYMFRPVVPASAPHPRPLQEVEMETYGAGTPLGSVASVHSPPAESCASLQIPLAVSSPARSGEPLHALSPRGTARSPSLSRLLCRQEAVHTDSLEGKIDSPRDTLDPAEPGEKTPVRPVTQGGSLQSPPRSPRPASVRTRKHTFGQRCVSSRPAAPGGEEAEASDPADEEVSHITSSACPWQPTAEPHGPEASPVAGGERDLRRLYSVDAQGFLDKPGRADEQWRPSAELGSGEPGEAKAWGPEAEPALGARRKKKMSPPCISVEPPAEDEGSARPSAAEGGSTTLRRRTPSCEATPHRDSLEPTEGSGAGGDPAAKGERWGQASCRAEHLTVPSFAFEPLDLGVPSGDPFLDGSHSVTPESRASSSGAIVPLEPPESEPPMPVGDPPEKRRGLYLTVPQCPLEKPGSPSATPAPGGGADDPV
hDAT+cocaine: human DAT dopamine uptake with cocaine, either direction. LLC-PK1 hDAT cells, [14C]-dopamine uptake with cocaine IC80; actives deviate in either direction. 110,000 tested, 1.3% active. B-score at 10 µM. Q01959. AID 449768;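 active means Z score or B-score, a plate-position-corrected score, falls beyond the plate's 99.7% confidence bounds, in either direction; inactive means both scores lie inside the 99.7% bounds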;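 further: scored against the spread of the other compound wells on the same plate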
Plk1 PBD FP: inhibitors of human Plk1 polo box domain binding | Plk1 PBD phosphopeptide binding, fluorescence polarization | 97,000 tested, 0.13% active | inhibition, %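 (tested at about 20 µM)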; in the data active means inhibition above about 34%, passing the limit was not always enough
* marks the source's active call; other numbers are inactive results; . = no result shown.

SMILES	Pyk2 oligo antag	PLK1 inh	SDO1 yeast rescue	Cav32 inh	hDAT+cocaine	Plk1 PBD FP
CC(CNS(=O)(=O)c1ccccc1)(c1ccccc1)N1CCOCC1 (stereo not given)	.	.	-0.55	.	.	.
Cc1ccc(NC(=O)CSc2nnc3n2CCCCC3)cc1	.	.	1.8	.	.	.
Cc1ccc2c(c1)c1c(n2CC(O)CNC(CO)(CO)CO)CCCC1 (stereo not given)	.	63*	0.47	0.54	-0.18	23
Cc1ccc(NC(=O)CSc2nnc(CSc3nc(C)cc(C)n3)n2Cc2ccco2)c(C)c1	0.52	-9	-1.7	-1.4	2.7*	-13
O=C(NCC1CCCO1)C(c1cccs1)N(Cc1cccs1)C(=O)Cn1nnc(-c2cccs2)n1 (stereo not given)	-0.77	-5	-0.79	-7.1*	0.037	12
Cc1ccc2cc(C)c3nnc(SCC(=O)Nc4nc5c(s4)CCCC5)n3c2c1C	-1.7	-11	-0.1	-5.3*	1.9	11
COCCCNC(=O)c1cccs1	0.45	-14	0.05	-0.0023	2.7*	5
CCC(=O)c1cc(-c2nc3ccccc3n2C)n(C)c1	-0.28	-20	-0.53	0.66	1.2	11
CC(Nc1ccc(Br)cn1)c1cc(Cl)ccc1O (stereo not given)	-3.5*	-9	-2.3	.	.	-10
O=S(=O)(N/N=C1/CCCc2ccccc21)c1ccc(Br)cc1	-0.16	-10	-1.6	-4.2*	-0.15	-15
CC(Cc1cccs1)NC(=O)Nc1ccc(Cl)c(Cl)c1 (stereo not given)	-2.2	1	-3.1	.	.	-13
CCn1cc(C(=O)OCC(=O)OC2CC(C)CCC2C(C)C)c(=O)c2ccc(C)nc21 (stereo not given)	-0.89	-4	0.15	-6.4*	0.13	-19
Cc1ccnc(NC(=O)CCC(=O)N(CC(=O)NC2CCCCC2)c2cccc(C)c2C)c1	-1.6	4	0.6	-6.4*	-0.11	1
COc1ccc(CNC(=O)CCSCc2cccc(Cl)c2)c(OC)c1	.	.	-0.56	.	.	.
CCn1cc(Br)c(C(=O)NC(=S)Nc2ccc(C(=O)OC)cc2)n1	.	.	0.85	.	.	.
CC(C)COC(=O)NCCOC(=O)Nc1cccc(Cl)c1	1.1	-6	-1.1	-5.7*	0.42	10
CC(C)c1ccc(NC(=O)C(c2ccc3c(c2)OCO3)N2CCC3(CC2)OCCO3)cc1 (stereo not given)	-2	.	-1.9	-7.5*	0.8	.
COc1ccc(OC)c(NC(=O)NC2(C(F)(F)F)Oc3ccccc3O2)c1	-1.3	-6	-1.1	0.51	-0.02	-12
CC(c1ccccc1)N1C(=O)c2ccc(C(=O)NCc3ccco3)cc2C1=O (stereo not given)	0.25	-10	-0.9	-3.9*	0.038	-7
Cc1nc([N+](=O)[O-])c(Sc2nc3ccccc3n2C)n1Cc1ccccc1	-0.43	.	-0.77	.	.	.
CCc1c(C#N)c(SCc2c(C)noc2C)nc2c1C(=O)CC(C)(C)C2	.	.	-0.95	.	.	.
COc1cccc(/C=N/NC(=O)c2ccc(OCc3cccc(Br)c3)cc2)c1	0.64	-14	-0.05	-6*	1.3	1
Clc1ccc(Cn2c(-c3cccnc3Cl)nc3ccccc32)c(Cl)c1	0.09	-5	-1.6	-3	0.31	11
CC(NC(=O)c1ccc(F)cc1)c1ccc2c(c1)CCCC2 (stereo not given)	-0.49	-7	0.01	-8.5*	0.23	-3
CCOC(=O)C1=C(C)OC(N)=C(C#N)C1c1c(C)nn(-c2ccc(C)cc2)c1Cl (stereo not given)	.	-8	-0.72	.	1.3	-8
SMILES	Pyk2 oligo antag	PLK1 inh	SDO1 yeast rescue	Cav32 inh	hDAT+cocaine	Plk1 PBD FP
Cc1c(N=C(N)/N=C(\N)Nc2ccc(Br)cc2)c(=O)n(-c2ccccc2)n1C	.	.	-0.17	.	.	.
COC(=O)C1=C(C)OC(N)=C(C#N)C1c1c(C)nn(-c2ccccc2)c1Cl (stereo not given)	-1.9	-7	-0.55	-5.1*	2.4	-21
CCc1nnc(N/N=C/c2ccc(N3CCC(C)CC3)c([N+](=O)[O-])c2)n1N	.	.	0.21	.	.	.
CCOC(=O)c1c(NC(=O)CSc2nnc(-c3cccc(C)c3)n2CC)sc(C(C)=O)c1C	-1.4	0	-0.6	-3.9	1.6	-3
CCOc1c2ccc(C(=O)NCc3ccc(C)cc3)cc2nn1CC	.	-8	-0.01	0.63	3.2*	0
C=CCn1c2ccccc2c2nnc(SCCCn3c(=O)[nH]c4ccccc43)nc21	-3.9*	-8	-0.71	-3	3.7*	-9
CC1=C(C(=O)Nc2ccccc2)C(c2ccc(C)o2)N2C(=O)CSC2=N1 (stereo not given)	.	-3	0.28	-7.9*	-0.21	-10
Cc1ccc(S(=O)(=O)NCC2CCC(C(=O)NCCCOC(C)C)CC2)cc1 (stereo not given)	.	.	1.5	.	.	.
O=c1c2cc(N3CCOCC3)ccc2[nH]c(=S)n1CCCN1CCCC1	0.81	-17	2.5	.	1.4	9
Cc1ccc(-c2cc(NC(=O)CSc3n[nH]c(N)n3)n(-c3ccccc3)n2)cc1	-1.4	-6	0.58	1.3	-0.14	4
COC(=O)C1=C(N)Oc2cc(N(C)C)ccc2C1c1ccccc1OC (stereo not given)	-0.8	-9	-0.67	-7*	-0.56	-8
Cc1nnn(C23CC4CC(CC(CC(=O)Nc5ccc(C)c(C)c5)(C4)C2)C3)n1	.	.	-1.4	.	.	.
COc1ccc(C2Nc3ccccc3C(=O)N2Cc2ccco2)cc1COc1ccc(F)cc1 (stereo not given)	-2.4	-15	-1.2	-7*	0.97	8
CCOc1ccccc1NC(=O)c1ccc(NC(=O)c2ccco2)cc1	-1.4	-9	-0.76	-0.16	3.9*	-19
COCCNS(=O)(=O)c1cccc2cccnc12	.	-16	0.44	-0.056	-2.7*	23
Cc1cccc(N(C)S(=O)(=O)c2cccc3nsnc23)c1	0.6	.	-0.52	-0.062	0.038	.
CCn1c(SCC(=O)N/N=C/c2c[nH]c3ccccc23)nnc1-c1ccc(C(C)(C)C)cc1	.	.	1.8	.	.	.
O=C(Nc1ccc(F)cc1)c1cc(S(=O)(=O)Nc2ccc(F)cc2)cs1	-0.12	-3	-0.13	-5.8*	0.81	6
COC(=O)C1=C(C(=O)OC)[C@@H]2N(Cc3ccccc3)c3ccccc3[C@@]23C[C@@H](C(=O)OC)N(C(=O)NC(C)(C)C)C3=N1	.	.	.	-2.4	1.5	.
C=CCn1c(CSc2nc3ccccc3s2)nnc1SCC(=O)NCc1ccccc1	0.85	-11	-1.4	-4.3*	0.3	4
Cc1nc(NC(=O)C(C)Oc2cccc(Cl)c2)sc1C(=O)N(C)C (stereo not given)	.	.	-0.08	.	.	.
CC12CCCCC1N(O)C(=O)C(=O)N2O (stereo not given)	.	.	0.44	.	.	.
O=C1C2CCCN2C(=O)N1CCCCN1CCN(CCO)CC1 (stereo not given)	.	.	1.2	.	.	.
